Most compounds without a hit are left out; they make up all but 18% or so of the library.
IL-1B inflam inh – inflammasome signaling inhibition, IL-1 beta readout; THP-1 LPS/ATP IL-1B secretion, AlphaLISA, 16 h; hits give low values; activity change, % at 57.5 µM; 360,000 tested, 4.7% active; in the data active = activity change below about -50%; inconclusive = mostly about -30% to -49%
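THP-1 cells pretreated 1 hr with compounds (up to 57.5 uM final), then stimulated with LPS (250 ng/mL final) plus ATP (1.25 mM final); secreted IL-1B measured by AlphaLISA after 16 hr, decreased signal indicating inhibition.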
DT40 TDP1 CPT – DT40-hTDP1 cell growth loss with CPT; 420,000 tested, 12% active; Potency, µM (doses to about 46.2 µM), for inactives: top-dose activity change, negative = growth inhibition, hits mostly inhibitors; AID 686979; chicken DT40 Tdp1-/-;hTDP1 cells + 20 nM CPT, ATP luminescence, 48 h; also: potency is read from the fitted curve at half-maximal effect; nearly all actives have a fitted effect of over 55% in size
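Cell growth measured by CellTiter-Glo luminescence after a minimum 48 h, 37 C compound exposure with 20 nM CPT in Tdp1-knockout DT40 cells stably expressing hTDP1, seeded 400/well; qHTS titration format.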
CtBP-E1A blk – inhibitors of CtBP/E1A interaction; 340,000 tested, 0.49% active; AlphaScreen GST-E1A/His-CtBP binding, 1536-well; hits give low values; activity change, % (test concentration not listed); in the data active = activity change below about -65%; inconclusive = mostly about -30% to -63%
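Steps: dispense buffer (Tris pH 8.0, NaCl 300 mM, TCEP 1 mM, BSA, Tween 20); add 5X protein mix (GST-E1A, His-CtBP, 125 nM each); pin 23 nL compound; 2 h at 37 °C, dark; add 5X beads (50 ug/mL); 1 h; read.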
TDP1 cell noCPT – qHTS for Inhibitors of human tyrosyl-DNA phosphodiesterase 1 (TDP1): qHTS in cells in absence of CPT; DT40 Tdp1-/- hTDP1 cells, no CPT, ATP luminescence, 48 h; Potency, µM (series often up to 46.2 µM), for the others: at the top dose activity change, negative = growth inhibition, hits mostly inhibitors; 420,000 tested, 15% active; also: potency is read from the fitted curve at half-maximal effect; nearly all actives have a fitted effect of over 55% in size
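Stably hTDP1-transfected Tdp1-null chicken DT40 cells were treated with library compounds minus camptothecin and grown for at least 48 hr at 37 °C, after which cellular ATP was quantified by luminescence.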
TDP1 inh – TDP1 (human) enzyme inhibition; Q9NUW8; recombinant TDP1, AlphaScreen DNA substrate cleavage; Potency, µM (doses to about 130 µM), for the others: at the top dose activity change, negative = inhibition, hits mostly inhibitors; 350,000 tested, 0.28% active; AID 485290; also: potency is read from the fitted curve at half-maximal effect; nearly all actives have a fitted effect of over 40% in size
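Steps: enzyme plus compound, 15 min RT; add biotin/phosphotyrosine-FITC oligonucleotide (15 nM final), react 5 min; add donor/acceptor beads (10 ug/ml final), 10 min; read AlphaScreen. Tdp1 at 1 nM final.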
Six1-Eya2 inh – Six1/Eya2 interaction inhibition | AlphaScreen GST-Six1/His-Eya2 binding, biochemical; hits give low values | Q15475+O00167 | activity change, % (no concentration beside the values) | 360,000 tested, 0.56% active; in the data active = activity change below about -65%; inconclusive = mostly about -30% to -63%
Target sequence (O00167 whole entry, looked up): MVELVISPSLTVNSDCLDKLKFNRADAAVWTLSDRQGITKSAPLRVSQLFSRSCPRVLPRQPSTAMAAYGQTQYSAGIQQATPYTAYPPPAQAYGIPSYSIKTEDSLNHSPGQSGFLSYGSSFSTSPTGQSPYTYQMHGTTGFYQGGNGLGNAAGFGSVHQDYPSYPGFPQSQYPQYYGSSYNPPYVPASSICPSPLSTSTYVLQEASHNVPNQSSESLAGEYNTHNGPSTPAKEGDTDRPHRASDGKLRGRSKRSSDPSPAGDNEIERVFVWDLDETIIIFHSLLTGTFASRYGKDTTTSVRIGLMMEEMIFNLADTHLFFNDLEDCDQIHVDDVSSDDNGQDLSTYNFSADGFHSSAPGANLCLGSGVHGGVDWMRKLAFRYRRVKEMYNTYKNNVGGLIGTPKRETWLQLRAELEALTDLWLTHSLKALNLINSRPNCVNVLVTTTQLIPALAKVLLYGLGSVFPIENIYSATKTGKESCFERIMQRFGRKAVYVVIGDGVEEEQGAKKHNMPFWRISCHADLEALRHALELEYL
Target sequence (Q15475 whole entry, looked up): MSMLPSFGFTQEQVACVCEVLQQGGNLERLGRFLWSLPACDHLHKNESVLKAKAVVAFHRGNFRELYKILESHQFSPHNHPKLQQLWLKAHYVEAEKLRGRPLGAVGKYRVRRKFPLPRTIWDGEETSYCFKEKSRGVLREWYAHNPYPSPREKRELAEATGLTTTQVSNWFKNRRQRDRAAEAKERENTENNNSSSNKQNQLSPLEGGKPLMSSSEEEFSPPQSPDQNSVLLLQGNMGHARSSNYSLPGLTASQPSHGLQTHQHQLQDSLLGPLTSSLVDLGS
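AlphaScreen with GST-Six1 and His-Eya2 (5X mix: 250 nM and 500 nM), glutathione donor and nickel acceptor beads; buffer 50 mM Tris pH 8.0, 300 mM NaCl, 1 mM TCEP; 1 h at 37 C in the dark.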
* hit, by the source's call; u = inconclusive; x = no result shown; ! = not confirmed by another sample; [ ] = remark or other dose. Unless noted, calls follow the shape of the dose curve; as a rule, active = well fitted curve in the direction sought with a large enough effect; inconclusive = small, poorly fitted or top-dose-only effect, or another doubt; inactive = no such curve, though single readings can be large; an effect the other way counts as inactive or inconclusive. % is scaled to controls: 0 for no effect and ±100 for the full control effect.

SMILES	IL-1B inflam inh	DT40 TDP1 CPT	CtBP-E1A blk	TDP1 cell noCPT	TDP1 inh	Six1-Eya2 inh
O=C(NCCc1c[nH]c2ccccc12)OCCSS(=O)(=O)O	26.8	9.7%	-7.4	-1.6%	1.2%	-10.3
O=C(Cc1ccccc1)Nc1nnc(-c2cccc([N+](=O)[O-])c2)s1	-7.0	-14.5%	-0.3	5.1%	-2.6%	-5.3
COc1ccc(CCCC(=O)NCC(=O)N/N=C/c2cc(Cl)ccc2OC)cc1	0.0	1.5%	-3.7	-19.7%	4.8%	-12.4
CCOC(=O)c1c(C)oc2cc(Br)c(OC)cc12	16.6	-2.0%	5.5	-0.3%	6.2%	4.4
Cc1ccc(CNC(=O)C2CCN(S(=O)(=O)N3CCCCC3)CC2)cc1	21.9	u	-3.3	u	0.0%	3.1
Cc1nc2c(-c3ccccc3)c(C)nn2c(C)c1CCC(=O)Nc1ccccc1F	x	18.4µM*	x	u	-1.2%	x
COc1ccccc1CC(=O)Nc1ccc(-c2nnc(-c3ccco3)o2)cc1	u	u	-24.0	16.4µM*	3.1%	u
CN1CCC(N(C)C(=S)NCCc2ccccc2)CC1	-8.2	26.8%	2.9	4.7%	-7.4%	5.6
COc1ccc(C(=O)N(CCc2ccccc2)Cc2ccccc2)cc1S(=O)(=O)N1CCOCC1	-11.8	23.1µM*	-4.2	16.4µM*	4.5%	-1.2
Cc1nn(-c2cc(C(F)(F)F)ccc2Cl)c2nc(C(F)(F)F)[nH]c(=O)c12	13.7	-26.7%	11.4	-3.3%	6.7%	12.9
Cc1ccc(NS(=O)(=O)c2cc(-c3n[nH]c(=O)c4ccccc34)ccc2C)cc1	-3.3	7.31µM*	-15.0	6.51µM*	7.9%	-25.8
CCn1c(=O)c2sccc2n2c(CCCC(=O)N3CCN(c4cc(Cl)ccc4C)CC3)nnc12	x	11.6µM*	x	8.2µM*	0.0%	x
O=C(NCc1ccc(Cl)cc1)c1ccc2oc(=O)n(Cc3ccccc3)c2c1	x	20.6µM*	x	u	-1.2%	x
CCOC(=O)C1=NN(c2ccc(OC)cc2)C(c2ccccc2)CC1=O (configuration not stated)	-23.9	-10.4%	-4.7	-21.3%	-4.4%	-10.6
N#CC1=C(N)N(c2ccc(F)cc2)C2=C(C1c1ccc(O)cc1)S(=O)(=O)CC2 (configuration not stated)	-0.4	20.6µM*	-8.6	u	12.5%	-13.1
Cc1ccnn1-c1ccc(C(=O)NCc2ccccc2CN2CCOCC2)cc1	-16.9	20.6µM*	-0.9	18.4µM*	0.7%	-4.5
Cc1c(CCO)sc[n+]1CCc1ccccc1	x	u	x	6.8%	x	x
O=C1C2=C(Nc3ccccc3SC2c2ccccc2C(F)(F)F)c2ccccc21 (configuration not stated)	x	5.8µM*	x	3.26µM*	11.6%	x
COc1ccc(CCNC(=S)NCc2ccc(Cl)c(Cl)c2)cc1OC	-85.3*	-2.5%	18.5	u	5.5%	-6.5
COc1ccc(C2CC(=O)N(Cc3ccc(C)cc3)c3c2c(C)nn3-c2nc(C)cc(C)n2)c(OC)c1 (configuration not stated)	x	u	x	-52.9%	5.7%	x
Cc1noc(C)c1COc1ccc(C(=O)NCc2cccs2)cc1	-98.8*	-6.9%	-14.4	-23.4%	-0.3%	20.2
O=C(NC(=S)NC1CCCc2ccccc21)c1ccco1 (configuration not stated)	-9.0	16.4µM*	-7.1	u	7.7%	-14.7

Screening results deposited in PubChem by National Center for Advancing Translational Sciences (NCATS).
